# Results as given in PubChem BioAssay (EPA / NIEHS).
# “And” between values parts separate entries of the source, which are not always exact repeats. Equal values may be shown once. Results filed as inconclusive are left out. Some compounds were tested as several samples or in several runs, with calls that do not always agree. The source made the active and inactive calls. Rule for the calls: active = hit-call score of the fitted dose curve at least 0.9, where 1 is the maximum; inconclusive = response in the unintended direction; inactive = score below 0.9.
# How the values were obtained:
# [1] = ATG_XTT_Cytotoxicity: Cytotoxicity Assessment in the Attagene TRANS-FACTORIAL HepG2 Assay (AID 2283584);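 for AC50: cells exposed to compound for 24 h before reading; active means loss of viability signal versus DMSO baseline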
# Procedure, shortened: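 Cells: human HepG2, transiently transfected with MRTU reporter constructs. Exposure 24 h. Readout: XTT, cell number. Baseline/neg ctrl DMSO; loss-of-signal scored.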
# [2] = TOX21_p53_BLA_p2_viability: Viability Assessment in the Tox21 HCT-116 p53 Agonism Beta-lactamase Assay, Phase 2 (AID 2283591);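 note: compound exposure lasted 16 h at 37 °C; actives lower the ATP signal meaning cytotoxicity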
# Procedure, shortened: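 Cytotoxicity readout: CellTiter-Glo ATP luminescence, 30 min at room temperature, after the beta-lactamase read. Cells were HCT116 exposed 16 h at 37C to compounds pin-transferred at 217-fold dilution from DMSO stocks.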
# [3] = target: Cellular tumor antigen p53 (Homo sapiens) (UniProt P04637); assay: TOX21_p53_BLA_p2_ratio: Tox21 HCT-116 p53 Agonism Beta-lactamase Assay, Ratio, Phase 2 (AID 2283592)
# Procedure, shortened: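 Plated HCT116 p53-bla cells (4000/well) received compound after 5 h, then 16 h at 37C/5% CO2. CCF4-AM added, 2 h RT. Ratio of 460 to 530 nm emission taken as the p53 reporter signal.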
# [4] = TOX21_p53_BLA_p3_viability: Viability Assessment in the Tox21 HCT-116 p53 Agonism Beta-lactamase Assay, Phase 3 (AID 2283593);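 note: cells exposed to compound for 16 h before reading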
# Procedure, shortened: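 Cellular ATP was quantified by CellTiter-Glo luminescence, read after 30 min at room temperature. Beforehand, HCT116 cells (4000/well) received compound 5 h post-seeding, 217-fold diluted from DMSO, then incubated 16 h at 37C.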
# [5] = target: Cellular tumor antigen p53 (Homo sapiens) (UniProt P04637); assay: TOX21_p53_BLA_p3_ratio: Tox21 HCT-116 p53 Agonism Beta-lactamase Assay, Ratio, Phase 3 (AID 2283596)
# Procedure, shortened: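 Cells were seeded at 4000/well, rested 5 h at 37C, then dosed with DMSO compound solutions (217-fold dilution) for 16 h. CCF4-AM substrate was loaded for 2 h at room temperature, and the 460/530 nm emission ratio was fitted for gain of signal versus DMSO.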
# [6] = TOX21_p53_BLA_p4_viability: Viability Assessment in the Tox21 HCT-116 p53 Agonism Beta-lactamase Assay, Phase 4 (AID 2283597);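 note: hits lower the luminescence signal meaning cytotoxicity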
# Procedure, shortened: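 Readout: ATP luminescence (CellTiter-Glo), measured 30 min after reagent addition at RT. The reagent followed a 2 h CCF4-AM incubation, and the cells had been exposed to compound for 16 h at 37C.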
# [7] = target: Cellular tumor antigen p53 (Homo sapiens) (UniProt P04637); assay: TOX21_p53_BLA_p5_ratio: Tox21 HCT-116 p53 Agonism Beta-lactamase Assay, Ratio, Phase 5 (AID 2283599)
# Procedure, shortened: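 Beta-lactamase reporter ratio (blue 460 nm over green 530 nm, 405 nm excitation) after 2 h CCF4-AM loading, in HCT-116 cells exposed 16 h at 37 C to compounds pinned at 217-fold dilution. Increases relative to DMSO baseline scored.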
# [8] = TOX21_p53_BLA_p5_viability: Viability Assessment in the Tox21 HCT-116 p53 Agonism Beta-lactamase Assay, Phase 5 (AID 2283600)
# Procedure, shortened: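 Workflow: seed 4000 cells per well, wait 5 h, add compounds (DMSO, 217-fold dilution), incubate 16 h, load CCF4-AM 2 h, add CellTiter-Glo, read luminescence after 30 min.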
# [9] = target: Cellular tumor antigen p53 (Homo sapiens) (UniProt P04637); assay: TOX21_p53_BLA_p4_ratio: Tox21 HCT-116 p53 Agonism Beta-lactamase Assay, Ratio, Phase 4 (AID 2283601)
# Procedure, shortened: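 Signal is the blue/green (460nm/530nm) ratio of cleaved versus uncleaved CCF4-AM substrate, read after 2 h substrate loading. Cells were HCT116 carrying the p53-responsive beta-lactamase reporter, dosed 16 h at 37C, 5% CO2; CellTiter-Glo measured in parallel.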
# Chain of Cellular tumor antigen p53 (Homo sapiens) (P04637 whole entry, looked up): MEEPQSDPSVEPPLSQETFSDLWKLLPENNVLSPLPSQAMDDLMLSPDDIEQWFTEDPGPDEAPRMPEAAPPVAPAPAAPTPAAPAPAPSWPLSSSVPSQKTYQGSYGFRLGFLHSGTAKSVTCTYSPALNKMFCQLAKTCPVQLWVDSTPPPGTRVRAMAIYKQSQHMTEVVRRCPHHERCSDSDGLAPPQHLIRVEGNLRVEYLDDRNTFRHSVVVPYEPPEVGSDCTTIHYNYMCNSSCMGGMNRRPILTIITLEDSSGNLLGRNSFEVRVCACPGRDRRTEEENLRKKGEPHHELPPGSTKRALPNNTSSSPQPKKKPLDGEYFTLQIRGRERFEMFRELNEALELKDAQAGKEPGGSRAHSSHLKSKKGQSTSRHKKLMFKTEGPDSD
smiles,measurement,setting,value
CCOC(=O)C(C#N)=C(c1ccccc1)c1ccccc1,outcome,[1],inactive
same,outcome,[2],inactive
same,outcome,[3],inactive
same,outcome,[4],inactive
same,outcome,[5],inactive
same,outcome,[6],inactive
same,outcome,[7],inactive
same,outcome,[8],inactive
same,outcome,[9],inactive
CCOC(=O)CN,outcome,[1],inactive
CCc1cc(Cc2cc(CC)cc(C(C)(C)C)c2O)c(O)c(C(C)(C)C)c1,outcome,[1],inactive
same,AC50,[2],4.87 µM (active)
same,AC50,[3],14.9 µM (active)
same,AC50,[4],16.1 µM (active)
same,AC50,[5],32.6 µM (active)
same,AC50,[6],5.48 µM (active)
same,AC50,[7],29.3 µM (active)
same,AC50,[8],20.1 µM (active)
same,AC50,[9],10.8 µM (active)
CCN(CCN)c1cccc(C)c1,outcome,[1],inactive
same,outcome,[2],inactive
same,outcome,[3],inactive
same,outcome,[4],inactive
same,outcome,[5],inactive
same,outcome,[6],inactive
same,outcome,[7],inactive
same,outcome,[8],inactive
C=C(C#N)C(=O)OCC,outcome,[1],inactive
same,outcome,[2],inactive
same,outcome,[3],inactive
same,outcome,[4],inactive
same,outcome,[5],inactive
same,outcome,[6],inactive
same,outcome,[7],inactive
same,outcome,[8],inactive
same,outcome,[9],inactive
CC(C)(C)CC(C)(C)c1ccc(OCCOCC[N+](C)(C)Cc2ccccc2)cc1,AC50,[1],44.9 µM (active)
same,AC50,[2],37.1 µM (active) and 32.8 µM (active)
same,AC50,[3],56.2 µM (active) and 34.8 µM (active)
same,AC50,[4],60.7 µM (active) and 23 µM (active)
same,AC50,[5],61 µM (active)
same,outcome,[5],inactive
same,AC50,[6],33.7 µM (active) and 23 µM (active)
same,AC50,[7],79.3 µM (active) and 36.8 µM (active)
same,AC50,[8],73.6 µM (active)
same,outcome,[8],inactive
same,AC50,[9],70.9 µM (active) and 42.1 µM (active)
COC(=O)C=C(C)CCC=C(C)C,outcome,[1],inactive
same,outcome,[2],inactive
same,outcome,[3],inactive
same,outcome,[4],inactive
same,outcome,[5],inactive
same,outcome,[6],inactive
same,outcome,[7],inactive
CC1(C)C2=CCCC(C)(C)[C@]23CC[C@H]1C3,outcome,[1],inactive
same,outcome,[2],inactive
same,outcome,[3],inactive
same,outcome,[4],inactive
same,outcome,[5],inactive
same,outcome,[6],inactive
same,outcome,[7],inactive
same,outcome,[8],inactive
same,outcome,[9],inactive
Cc1ncc([N+](=O)[O-])n1CCO,outcome,[1],inactive
same,outcome,[2],inactive
same,outcome,[3],inactive
same,outcome,[4],inactive
same,outcome,[5],inactive
same,outcome,[6],inactive
same,outcome,[7],inactive
same,outcome,[8],inactive
same,outcome,[9],inactive
COc1ccc(CCN2CCC(Nc3nc4ccccc4n3Cc3ccc(F)cc3)CC2)cc1,outcome,[1],inactive
same,AC50,[2],15.2 µM (active) and 38.9 µM (active)
same,AC50,[3],31.1 µM (active) and 43.8 µM (active)
same,AC50,[4],15.2 µM (active)
same,outcome,[4],inactive
same,AC50,[5],37.5 µM (active)
same,AC50,[6],14.4 µM (active) and 23 µM (active)
same,AC50,[7],38.8 µM (active) and 42.9 µM (active)
same,AC50,[8],25.7 µM (active) and 40.5 µM (active)
same,AC50,[9],32.5 µM (active) and 43.3 µM (active)
CCCC(=O)OC(C)(C)Cc1ccccc1,outcome,[1],inactive
same,outcome,[2],inactive
same,outcome,[3],inactive
same,outcome,[4],inactive
same,outcome,[5],inactive
same,outcome,[6],inactive
same,outcome,[7],inactive
same,outcome,[8],inactive
same,outcome,[9],inactive
